# According to ChEMBL document CHEMBL1961873, “Compounds: GSK PKIS; Assays: Nanosyn kinase panel” (2012):
# What was measured:
# [1] = biological target: Sphingosine kinase 1 (Homo sapiens) (UniProt Q9NYA1); conditions: at 1 µM;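 note: mean SPHK1 inhibition value reported from the GSK PKIS kinase panel screen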
# [2] = biological target: T1, Sphingosine kinase 2 (Homo sapiens) (UniProt Q9NRA0); conditions: at 0.1 µM
# T1 sequence (whole entry): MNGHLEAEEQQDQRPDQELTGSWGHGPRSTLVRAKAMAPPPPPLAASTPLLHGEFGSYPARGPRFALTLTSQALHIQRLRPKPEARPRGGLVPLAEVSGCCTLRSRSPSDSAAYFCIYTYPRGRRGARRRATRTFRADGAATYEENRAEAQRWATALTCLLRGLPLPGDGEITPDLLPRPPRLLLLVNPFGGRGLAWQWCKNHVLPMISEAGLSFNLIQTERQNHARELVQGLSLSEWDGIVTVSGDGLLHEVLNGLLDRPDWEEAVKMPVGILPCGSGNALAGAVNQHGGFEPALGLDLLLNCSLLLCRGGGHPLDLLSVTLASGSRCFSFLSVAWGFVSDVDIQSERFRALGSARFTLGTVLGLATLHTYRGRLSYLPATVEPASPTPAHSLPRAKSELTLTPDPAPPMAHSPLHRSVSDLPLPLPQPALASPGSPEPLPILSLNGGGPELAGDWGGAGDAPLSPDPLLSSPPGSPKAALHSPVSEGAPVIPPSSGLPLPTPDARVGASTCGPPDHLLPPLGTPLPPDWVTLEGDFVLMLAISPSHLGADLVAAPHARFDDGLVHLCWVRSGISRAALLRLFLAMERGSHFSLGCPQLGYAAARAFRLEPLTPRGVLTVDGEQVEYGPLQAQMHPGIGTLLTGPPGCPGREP
# [3] = biological target: T1, Sphingosine kinase 2 (Homo sapiens); conditions: at 1 µM
# [4] = biological target: Casein kinase II subunit alpha (Homo sapiens) (UniProt P68400); conditions: at 0.1 µM
# [5] = biological target: Casein kinase II subunit alpha (Homo sapiens) (UniProt P68400); conditions: at 1 µM
# [6] = biological target: T2, Inhibitor of nuclear factor kappa-B kinase subunit alpha (Homo sapiens) (UniProt O15111); conditions: at 0.1 µM
# T2 sequence (whole entry): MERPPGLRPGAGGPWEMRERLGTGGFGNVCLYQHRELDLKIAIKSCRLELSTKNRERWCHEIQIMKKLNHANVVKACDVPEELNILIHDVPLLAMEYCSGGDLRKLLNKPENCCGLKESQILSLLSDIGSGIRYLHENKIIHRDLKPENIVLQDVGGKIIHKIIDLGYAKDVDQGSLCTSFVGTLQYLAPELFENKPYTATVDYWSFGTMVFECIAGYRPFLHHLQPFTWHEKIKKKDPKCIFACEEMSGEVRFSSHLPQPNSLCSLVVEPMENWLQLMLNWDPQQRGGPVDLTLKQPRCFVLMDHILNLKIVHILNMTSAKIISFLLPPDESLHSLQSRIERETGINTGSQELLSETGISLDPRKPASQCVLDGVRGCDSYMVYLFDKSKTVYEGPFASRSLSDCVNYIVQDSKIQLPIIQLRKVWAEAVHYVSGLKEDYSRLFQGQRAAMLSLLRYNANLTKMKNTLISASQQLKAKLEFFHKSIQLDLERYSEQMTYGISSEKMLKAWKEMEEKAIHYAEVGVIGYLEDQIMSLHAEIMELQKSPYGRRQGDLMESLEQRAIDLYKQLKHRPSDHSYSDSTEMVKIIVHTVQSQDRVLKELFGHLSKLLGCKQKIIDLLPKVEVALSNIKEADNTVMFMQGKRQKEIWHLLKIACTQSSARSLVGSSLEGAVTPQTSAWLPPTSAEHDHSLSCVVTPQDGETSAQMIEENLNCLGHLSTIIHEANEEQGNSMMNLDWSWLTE
# [7] = biological target: T2, Inhibitor of nuclear factor kappa-B kinase subunit alpha (Homo sapiens); conditions: at 1 µM
# [8] = biological target: T3, Inhibitor of nuclear factor kappa-B kinase subunit beta (Homo sapiens) (UniProt O14920); conditions: at 0.1 µM
# T3 sequence (whole entry): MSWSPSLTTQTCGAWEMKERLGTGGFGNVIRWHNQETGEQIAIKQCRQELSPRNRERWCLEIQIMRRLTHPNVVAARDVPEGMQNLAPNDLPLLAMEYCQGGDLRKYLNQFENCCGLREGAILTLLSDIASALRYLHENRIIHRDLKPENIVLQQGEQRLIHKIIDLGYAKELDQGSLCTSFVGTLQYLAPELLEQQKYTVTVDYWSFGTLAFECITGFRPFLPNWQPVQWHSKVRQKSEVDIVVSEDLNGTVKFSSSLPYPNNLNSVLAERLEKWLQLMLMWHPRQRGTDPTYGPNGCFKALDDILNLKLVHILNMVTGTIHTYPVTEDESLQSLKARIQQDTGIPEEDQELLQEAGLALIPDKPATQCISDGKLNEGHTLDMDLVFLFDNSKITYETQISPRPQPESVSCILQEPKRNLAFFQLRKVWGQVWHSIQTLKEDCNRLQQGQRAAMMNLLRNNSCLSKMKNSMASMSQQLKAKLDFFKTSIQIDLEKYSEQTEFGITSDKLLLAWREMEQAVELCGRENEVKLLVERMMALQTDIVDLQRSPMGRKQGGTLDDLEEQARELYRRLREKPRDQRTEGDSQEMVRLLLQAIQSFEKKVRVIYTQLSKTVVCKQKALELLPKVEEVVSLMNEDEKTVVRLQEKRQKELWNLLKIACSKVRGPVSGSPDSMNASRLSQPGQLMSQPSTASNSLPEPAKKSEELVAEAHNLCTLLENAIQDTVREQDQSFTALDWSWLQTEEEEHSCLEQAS
# [9] = biological target: T3, Inhibitor of nuclear factor kappa-B kinase subunit beta (Homo sapiens); conditions: at 1 µM
# [10] = biological target: T4, Inhibitor of nuclear factor kappa-B kinase subunit epsilon (Homo sapiens) (UniProt Q14164); conditions: at 0.1 µM
# T4 sequence (whole entry): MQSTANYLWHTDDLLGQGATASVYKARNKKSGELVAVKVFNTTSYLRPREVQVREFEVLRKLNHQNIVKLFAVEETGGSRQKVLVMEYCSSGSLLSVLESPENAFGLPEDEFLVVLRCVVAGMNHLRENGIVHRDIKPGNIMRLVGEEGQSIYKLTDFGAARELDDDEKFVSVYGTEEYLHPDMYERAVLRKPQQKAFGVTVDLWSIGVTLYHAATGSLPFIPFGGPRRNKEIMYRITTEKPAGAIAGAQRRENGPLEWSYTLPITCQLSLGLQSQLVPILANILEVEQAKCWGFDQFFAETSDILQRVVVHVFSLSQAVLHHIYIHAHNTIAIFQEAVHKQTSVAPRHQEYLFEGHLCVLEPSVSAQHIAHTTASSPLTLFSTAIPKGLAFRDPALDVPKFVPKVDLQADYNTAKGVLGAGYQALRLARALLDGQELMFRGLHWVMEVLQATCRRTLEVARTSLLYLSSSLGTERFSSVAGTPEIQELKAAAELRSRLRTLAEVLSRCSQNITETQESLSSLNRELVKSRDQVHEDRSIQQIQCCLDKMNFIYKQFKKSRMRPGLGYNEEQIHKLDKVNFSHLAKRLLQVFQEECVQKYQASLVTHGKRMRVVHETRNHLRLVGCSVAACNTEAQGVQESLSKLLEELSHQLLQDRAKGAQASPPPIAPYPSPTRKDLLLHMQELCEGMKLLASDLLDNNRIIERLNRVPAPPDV
# [11] = biological target: T4, Inhibitor of nuclear factor kappa-B kinase subunit epsilon (Homo sapiens); conditions: at 1 µM
# [12] = biological target: T5, Serine/threonine-protein kinase Nek1 (Homo sapiens) (UniProt Q96PY6); conditions: at 0.1 µM
# T5 sequence (whole entry): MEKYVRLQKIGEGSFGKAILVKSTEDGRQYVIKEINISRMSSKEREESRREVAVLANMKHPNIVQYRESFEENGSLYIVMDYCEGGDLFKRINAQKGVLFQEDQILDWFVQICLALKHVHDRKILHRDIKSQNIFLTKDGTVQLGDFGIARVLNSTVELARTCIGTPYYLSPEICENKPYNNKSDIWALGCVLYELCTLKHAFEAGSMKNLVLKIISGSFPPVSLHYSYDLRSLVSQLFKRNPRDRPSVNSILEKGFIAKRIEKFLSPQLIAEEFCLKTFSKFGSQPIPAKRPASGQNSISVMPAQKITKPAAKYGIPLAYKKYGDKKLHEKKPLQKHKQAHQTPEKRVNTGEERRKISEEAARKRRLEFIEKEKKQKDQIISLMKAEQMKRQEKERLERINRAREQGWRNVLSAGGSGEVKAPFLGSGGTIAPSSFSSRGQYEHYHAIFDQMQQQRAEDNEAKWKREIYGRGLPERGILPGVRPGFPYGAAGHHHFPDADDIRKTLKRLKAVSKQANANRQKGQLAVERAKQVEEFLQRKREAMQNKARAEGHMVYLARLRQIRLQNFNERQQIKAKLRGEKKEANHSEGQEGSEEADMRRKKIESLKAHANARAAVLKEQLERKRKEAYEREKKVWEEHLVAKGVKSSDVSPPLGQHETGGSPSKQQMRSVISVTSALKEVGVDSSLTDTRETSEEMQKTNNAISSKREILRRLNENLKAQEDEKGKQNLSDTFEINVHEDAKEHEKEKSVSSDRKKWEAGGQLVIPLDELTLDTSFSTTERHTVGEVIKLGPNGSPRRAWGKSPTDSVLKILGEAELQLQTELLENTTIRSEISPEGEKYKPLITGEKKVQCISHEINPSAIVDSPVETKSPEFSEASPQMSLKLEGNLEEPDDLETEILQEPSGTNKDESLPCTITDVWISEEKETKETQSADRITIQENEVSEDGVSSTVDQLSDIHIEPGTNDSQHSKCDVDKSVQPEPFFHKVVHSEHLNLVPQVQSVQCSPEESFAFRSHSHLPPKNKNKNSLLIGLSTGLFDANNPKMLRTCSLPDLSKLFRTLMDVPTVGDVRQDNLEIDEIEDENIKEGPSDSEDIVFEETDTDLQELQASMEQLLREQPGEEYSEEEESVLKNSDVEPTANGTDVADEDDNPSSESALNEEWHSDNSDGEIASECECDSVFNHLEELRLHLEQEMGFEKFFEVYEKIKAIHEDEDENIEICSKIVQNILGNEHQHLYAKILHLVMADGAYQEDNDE
# [13] = biological target: T5, Serine/threonine-protein kinase Nek1 (Homo sapiens); conditions: at 1 µM
# [14] = biological target: T6, Serine/threonine-protein kinase Nek2 (Homo sapiens) (UniProt P51955); conditions: at 0.1 µM
# T6 sequence (whole entry): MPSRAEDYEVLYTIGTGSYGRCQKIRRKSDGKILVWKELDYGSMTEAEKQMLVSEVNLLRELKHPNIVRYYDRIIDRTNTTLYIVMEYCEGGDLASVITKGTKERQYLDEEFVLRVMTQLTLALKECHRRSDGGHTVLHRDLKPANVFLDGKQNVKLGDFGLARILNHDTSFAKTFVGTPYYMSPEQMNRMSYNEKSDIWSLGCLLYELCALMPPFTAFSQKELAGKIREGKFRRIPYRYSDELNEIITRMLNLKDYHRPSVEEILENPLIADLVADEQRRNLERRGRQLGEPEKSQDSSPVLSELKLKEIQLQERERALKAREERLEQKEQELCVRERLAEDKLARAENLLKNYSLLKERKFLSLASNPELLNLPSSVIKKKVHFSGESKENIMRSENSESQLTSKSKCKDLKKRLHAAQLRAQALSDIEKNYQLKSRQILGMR
# [15] = biological target: T6, Serine/threonine-protein kinase Nek2 (Homo sapiens); conditions: at 1 µM
# [16] = biological target: Serine/threonine-protein kinase Nek6 (Homo sapiens) (UniProt Q9HC98); conditions: at 0.1 µM
# [17] = biological target: Serine/threonine-protein kinase Nek6 (Homo sapiens) (UniProt Q9HC98); conditions: at 1 µM
# [18] = biological target: Serine/threonine-protein kinase Nek7 (Homo sapiens) (UniProt Q8TDX7); conditions: at 0.1 µM
# [19] = biological target: Serine/threonine-protein kinase Nek7 (Homo sapiens) (UniProt Q8TDX7); conditions: at 1 µM
# [20] = biological target: T7, Serine/threonine-protein kinase Nek9 (Homo sapiens) (UniProt Q8TD19); conditions: at 0.1 µM;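 note: reported value is the mean percent inhibition of NEK9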
# T7 sequence (whole entry): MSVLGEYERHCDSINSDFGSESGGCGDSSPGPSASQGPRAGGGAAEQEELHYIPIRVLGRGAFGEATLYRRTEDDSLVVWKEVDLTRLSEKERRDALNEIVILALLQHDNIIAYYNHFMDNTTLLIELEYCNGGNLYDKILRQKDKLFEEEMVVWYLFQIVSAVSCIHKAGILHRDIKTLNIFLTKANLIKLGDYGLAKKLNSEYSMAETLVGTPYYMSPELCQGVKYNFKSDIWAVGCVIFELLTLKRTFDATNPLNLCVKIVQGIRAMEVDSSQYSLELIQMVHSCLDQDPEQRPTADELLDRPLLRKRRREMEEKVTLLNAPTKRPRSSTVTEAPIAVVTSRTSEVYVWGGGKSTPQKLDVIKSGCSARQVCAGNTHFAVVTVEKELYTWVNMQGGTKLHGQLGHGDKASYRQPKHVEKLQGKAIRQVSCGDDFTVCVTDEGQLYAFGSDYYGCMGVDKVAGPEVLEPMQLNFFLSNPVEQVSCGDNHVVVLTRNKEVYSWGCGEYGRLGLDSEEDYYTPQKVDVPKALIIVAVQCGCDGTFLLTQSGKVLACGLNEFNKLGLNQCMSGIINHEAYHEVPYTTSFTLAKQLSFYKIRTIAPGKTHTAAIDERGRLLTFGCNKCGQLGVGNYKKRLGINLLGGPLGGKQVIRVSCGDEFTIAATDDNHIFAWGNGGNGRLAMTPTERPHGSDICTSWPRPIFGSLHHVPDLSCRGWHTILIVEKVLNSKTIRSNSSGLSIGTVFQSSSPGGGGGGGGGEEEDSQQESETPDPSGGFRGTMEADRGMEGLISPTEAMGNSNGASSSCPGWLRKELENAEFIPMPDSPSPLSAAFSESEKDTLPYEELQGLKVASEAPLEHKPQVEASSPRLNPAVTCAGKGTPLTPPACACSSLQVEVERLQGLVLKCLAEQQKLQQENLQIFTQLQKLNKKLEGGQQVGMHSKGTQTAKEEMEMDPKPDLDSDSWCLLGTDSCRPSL
# Sequence of Serine/threonine-protein kinase Nek7 (Homo sapiens) (Q8TDX7 whole entry, looked up): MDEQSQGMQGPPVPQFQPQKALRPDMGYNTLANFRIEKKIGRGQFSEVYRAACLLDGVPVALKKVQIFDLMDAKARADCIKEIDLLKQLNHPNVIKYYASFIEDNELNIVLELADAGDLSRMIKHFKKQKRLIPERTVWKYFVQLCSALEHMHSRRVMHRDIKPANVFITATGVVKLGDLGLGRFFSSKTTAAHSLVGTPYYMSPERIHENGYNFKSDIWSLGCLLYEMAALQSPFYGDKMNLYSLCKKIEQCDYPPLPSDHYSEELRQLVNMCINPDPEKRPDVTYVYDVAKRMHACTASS
# Sequence of Casein kinase II subunit alpha (Homo sapiens) (P68400 whole entry, looked up): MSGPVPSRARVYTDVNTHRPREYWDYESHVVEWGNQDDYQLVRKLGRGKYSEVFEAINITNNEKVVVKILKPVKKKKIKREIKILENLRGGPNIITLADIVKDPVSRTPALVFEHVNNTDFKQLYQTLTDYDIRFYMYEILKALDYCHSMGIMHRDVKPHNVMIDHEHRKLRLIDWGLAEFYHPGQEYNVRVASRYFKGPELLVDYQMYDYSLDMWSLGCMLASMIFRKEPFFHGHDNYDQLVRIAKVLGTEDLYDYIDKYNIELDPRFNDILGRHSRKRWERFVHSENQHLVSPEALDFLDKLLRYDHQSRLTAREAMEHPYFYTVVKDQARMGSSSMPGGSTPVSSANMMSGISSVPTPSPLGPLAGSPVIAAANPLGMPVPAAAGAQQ
# Sequence of Serine/threonine-protein kinase Nek6 (Homo sapiens) (Q9HC98 whole entry): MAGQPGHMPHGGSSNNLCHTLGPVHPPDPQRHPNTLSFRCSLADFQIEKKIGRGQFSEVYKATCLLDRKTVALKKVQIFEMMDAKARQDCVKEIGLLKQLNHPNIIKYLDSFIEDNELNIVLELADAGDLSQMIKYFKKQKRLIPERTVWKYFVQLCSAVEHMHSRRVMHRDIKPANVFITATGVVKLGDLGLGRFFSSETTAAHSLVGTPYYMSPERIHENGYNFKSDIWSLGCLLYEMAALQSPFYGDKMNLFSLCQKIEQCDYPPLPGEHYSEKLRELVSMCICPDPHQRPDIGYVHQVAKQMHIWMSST
# Sequence of Sphingosine kinase 1 (Homo sapiens) (Q9NYA1 whole entry): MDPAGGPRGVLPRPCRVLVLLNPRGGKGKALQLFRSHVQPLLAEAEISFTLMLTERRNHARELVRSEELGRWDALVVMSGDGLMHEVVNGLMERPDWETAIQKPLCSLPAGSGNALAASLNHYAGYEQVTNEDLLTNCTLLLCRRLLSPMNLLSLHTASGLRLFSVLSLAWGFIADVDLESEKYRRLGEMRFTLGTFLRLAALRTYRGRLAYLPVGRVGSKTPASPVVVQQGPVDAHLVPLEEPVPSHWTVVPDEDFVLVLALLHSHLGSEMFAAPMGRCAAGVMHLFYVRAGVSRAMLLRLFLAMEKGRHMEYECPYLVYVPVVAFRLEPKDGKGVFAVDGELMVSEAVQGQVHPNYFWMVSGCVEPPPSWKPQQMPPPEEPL
compound,measurement,setting,value
O=S(=O)(CCOCc1ccc(-c2ccc3ncnc(Nc4ccc(OCc5cccc(F)c5)c(Cl)c4)c3c2)o1)c1ccccc1,inhibition,[1],1.2%
same,inhibition,[2],0.14%
same,inhibition,[3],14.2%
same,inhibition,[4],1.35%
same,inhibition,[5],4.52%
same,inhibition,[6],1.54%
same,inhibition,[7],4.26%
same,inhibition,[8],-0.1%
same,inhibition,[9],0.7%
same,inhibition,[10],1.59%
same,inhibition,[11],0.73%
same,inhibition,[12],1.11%
same,inhibition,[13],1.59%
same,inhibition,[14],3.36%
same,inhibition,[15],2.18%
same,inhibition,[16],0.77%
same,inhibition,[17],0.7%
same,inhibition,[18],1.66%
same,inhibition,[19],5.83%
same,inhibition,[20],5%
